# Results: PubChem BioAssay AID1159580 (chemical genetic matrix, 2015)
# Where “and” joins values, the source holds several entries; their conditions need not be identical. Identical values can stand only once. Among all 5,500 compounds or so, about 2,000 (36%) were called active. Not shown: some 18% with an inconclusive outcome. This is one part of the list. Unmarked numbers belong to inactive results. Rule as the data show it: active = normalized growth mostly below about 0.91 (no sharp cut-off); inconclusive = no clear call, values can overlap the other calls; inactive = mostly above about 0.92.
# Test: chemical genetic growth profiling, strain panel (AID 1159580);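 also: tested at 20 µM; growth read once vehicle control cultures reached saturation at 30 °C; 1 = growth at the plate median or of vehicle wells; lower values mean less growth of the strain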
# Details: growth OD
# [1] = S. cerevisiae deletion strains, locus YAL013W, strain DEP1, active compounds read low
# [2] = S. cerevisiae deletion strains, locus YAL040C, strain CLN3, active compounds read low
# [3] = S. cerevisiae deletion strains, locus YCL061C, strain MRC1 (second series), active compounds read low
# [4] = S. cerevisiae deletion strains, locus YDR150W, strain NUM1, active compounds read low
# [5] = S. cerevisiae deletion strains, locus YER002W, strain NOP16, active compounds read low
# [6] = S. cerevisiae deletion strains, locus YMR307W, strain GAS1, active compounds read low
# [7] = S. cerevisiae deletion strains, locus YNL128W, strain TEP1, active compounds read low
# [8] = S. cerevisiae deletion strains, locus YNL153C, strain GIM3, active compounds read low
# [9] = S. cerevisiae deletion strains, locus YNL175C, strain NOP13, active compounds read low
# [10] = S. cerevisiae deletion strains, locus YNL197C, strain WHI3, active compounds read low
# [11] = S. cerevisiae deletion strains, locus YNL224C, strain SQS1, active compounds read low
# [12] = S. cerevisiae deletion strains, locus YOR083W, strain WHI5 (second series), active compounds read low
# [13] = S. cerevisiae deletion strains, locus YPL055C, strain LGE1, active compounds read low
# [14] = S. cerevisiae deletion strains, locus YJR075W, strain HOC1, active compounds read low
# [15] = S. cerevisiae deletion strains, locus YPL241C, strain CIN2, active compounds read low
smiles,measurement,setting,value
CCN1C(=O)C=CC1=O,normalized growth,[1],1.04
same,normalized growth,[2],1
same,normalized growth,[3],1.01
same,normalized growth,[4],1.01
same,normalized growth,"S. cerevisiae deletion strains, locus YDR363W, strain ESC2, active compounds read low",0.992
same,normalized growth,[5],1
same,normalized growth,[6],1.02
same,normalized growth,[7],1.03
same,normalized growth,[8],1.02
same,normalized growth,[9],1.01
same,normalized growth,[10],1.01
same,normalized growth,[11],1
same,normalized growth,[12],1.07
same,normalized growth,[13],1.09
C[C@@]12C(=O)OC(=O)[C@]1(C)C1CCC2O1,normalized growth,[1],0.966
same,normalized growth,"S. cerevisiae deletion strains, locus YBR021W, strain FUR4, active compounds read low",0.808 (active)
same,normalized growth,"S. cerevisiae deletion strains, locus YBR229C, strain ROT2, active compounds read low",0.913 (active)
same,normalized growth,"S. cerevisiae deletion strains, locus YCL029C, strain bik1, active compounds read low",0.685 (active)
same,normalized growth,"S. cerevisiae deletion strains, locus YDL035C, strain GPR1, active compounds read low",0.919
same,normalized growth,"S. cerevisiae deletion strains, locus YDL074C, strain BRE1, active compounds read low",0.662 (active)
same,normalized growth,"S. cerevisiae deletion strains, locus YDL101C, strain DUN1, active compounds read low",0.971
same,normalized growth,"S. cerevisiae deletion strains, locus YDL134C, strain PPH21, active compounds read low",0.939
same,normalized growth,"S. cerevisiae deletion strains, locus YDL185W, strain tfp1, active compounds read low",0.106 (active)
same,normalized growth,"S. cerevisiae deletion strains, locus YDL192W, strain arf1, active compounds read low",0.87 (active)
same,normalized growth,"S. cerevisiae deletion strains, locus YDR101C, strain arx1, active compounds read low",0.715 (active)
same,normalized growth,[4],0.926
same,normalized growth,"S. cerevisiae deletion strains, locus YDR162C, strain NBP2, active compounds read low",0.824 (active)
same,normalized growth,"S. cerevisiae deletion strains, locus YDR318W, strain mcm21, active compounds read low",0.681 (active)
same,normalized growth,"S. cerevisiae deletion strains, locus YDR388W, active compounds read low",0.85 (active)
same,normalized growth,"S. cerevisiae deletion strains, locus YDR502C, strain sam2, active compounds read low",0.826 (active)
same,normalized growth,"S. cerevisiae deletion strains, locus YEL061C, strain CIN8, active compounds read low",0.91 (active)
same,normalized growth,"S. cerevisiae deletion strains, locus YER110C, active compounds read low",0.902
same,normalized growth,"S. cerevisiae deletion strains, locus YER155C, strain BEM2, active compounds read low",0.887 (active)
same,normalized growth,"S. cerevisiae deletion strains, locus YER167W, strain BCK2, active compounds read low",0.895 (active)
same,normalized growth,"S. cerevisiae deletion strains, locus YGL078C, strain dbp3, active compounds read low",0.15 (active)
same,normalized growth,"S. cerevisiae deletion strains, locus YGL086W, strain mad1, active compounds read low",0.911 (active)
same,normalized growth,"S. cerevisiae deletion strains, locus YGL248W, strain PDE1, active compounds read low",0.932
same,normalized growth,"S. cerevisiae deletion strains, locus YGR078C, strain PAC10, active compounds read low",0.869
same,normalized growth,"S. cerevisiae deletion strains, locus YGR135W, strain pre9, active compounds read low",0.785 (active)
same,normalized growth,"S. cerevisiae deletion strains, locus YGR229C, strain SMI1, active compounds read low",1.02
same,normalized growth,"S. cerevisiae deletion strains, locus YGR252W, strain gcn5, active compounds read low",0.848
same,normalized growth,"S. cerevisiae deletion strains, locus YHR030C, strain SLT2, active compounds read low",0.0503 (active) and 0.0957 (active)
same,normalized growth,"S. cerevisiae deletion strains, locus YHR079C, strain IRE1 (second series), active compounds read low",0.782 (active)
same,normalized growth,"S. cerevisiae deletion strains, locus YHR079C, strain IRE1, active compounds read low",0.173 (active)
same,normalized growth,"S. cerevisiae deletion strains, locus YHR094C, strain hxt1, active compounds read low",0.861 (active)
same,normalized growth,"S. cerevisiae deletion strains, locus YHR129C, strain ARP1, active compounds read low",0.877 (active)
same,normalized growth,"S. cerevisiae deletion strains, locus YHR200W, strain rpn10, active compounds read low",0.82 (active)
same,normalized growth,"S. cerevisiae deletion strains, locus YIL066C, strain RNR3, active compounds read low",0.924
same,normalized growth,"S. cerevisiae deletion strains, locus YIL073C, strain SPO22, active compounds read low",0.968
same,normalized growth,"S. cerevisiae deletion strains, locus YIL125W, strain kgd1, active compounds read low",0.23 (active)
same,normalized growth,"S. cerevisiae deletion strains, locus YIR030C, strain dcg1, active compounds read low",0.869 (active)
same,normalized growth,"S. cerevisiae deletion strains, locus YJL095W, strain BCK1, active compounds read low",0.0568 (active) and 0.105 (active)
same,normalized growth,"S. cerevisiae deletion strains, locus YJL134W, strain LCB3, active compounds read low",0.929
same,normalized growth,"S. cerevisiae deletion strains, locus YJL168C, strain set2, active compounds read low",0.798 (active)
same,normalized growth,"S. cerevisiae deletion strains, locus YJL187C, strain SWE1 (second series), active compounds read low",0.895
same,normalized growth,"S. cerevisiae deletion strains, locus YJR043C, strain POL32, active compounds read low",0.862
same,normalized growth,"S. cerevisiae deletion strains, locus YJR066W, strain TOR1, active compounds read low",0.049 (active)
same,normalized growth,[14],0.964
same,normalized growth,"S. cerevisiae deletion strains, locus YKL009W, strain mrt4, active compounds read low",0.169 (active)
same,normalized growth,"S. cerevisiae deletion strains, locus YKL068W, active compounds read low",0.288 (active)
same,normalized growth,"S. cerevisiae deletion strains, locus YKL085W, strain MDH1 (second series), active compounds read low",0.17 (active)
same,normalized growth,"S. cerevisiae deletion strains, locus YKL085W, strain MDH1, active compounds read low",0.17 (active)
same,normalized growth,"S. cerevisiae deletion strains, locus YKL190W, strain CNB1, active compounds read low",0.94
same,normalized growth,"S. cerevisiae deletion strains, locus YKR001C, strain vps1, active compounds read low",0.658 (active)
same,normalized growth,"S. cerevisiae deletion strains, locus YLR039C, strain RIC1, active compounds read low",0.918
same,normalized growth,"S. cerevisiae deletion strains, locus YLR058C, strain SHM2, active compounds read low",0.931
same,normalized growth,"S. cerevisiae deletion strains, locus YLR102C, strain apc9, active compounds read low",0.833 (active)
same,normalized growth,"S. cerevisiae deletion strains, locus YLR113W, strain HOG1, active compounds read low",0.182 (active)
same,normalized growth,"S. cerevisiae deletion strains, locus YLR262C, strain YPT6, active compounds read low",1
same,normalized growth,"S. cerevisiae deletion strains, locus YLR268W, strain sec22, active compounds read low",0.78 (active)
same,normalized growth,"S. cerevisiae deletion strains, locus YLR330W, strain CHS5, active compounds read low",0.923
same,normalized growth,"S. cerevisiae deletion strains, locus YLR342W, strain FKS1 (second series), active compounds read low",1.11
same,normalized growth,"S. cerevisiae deletion strains, locus YLR371W, strain rom2, active compounds read low",0.879 (active)
same,normalized growth,"S. cerevisiae deletion strains, locus YLR418C, strain cdc73, active compounds read low",0.949
same,normalized growth,"S. cerevisiae deletion strains, locus YML016C, strain PPZ1, active compounds read low",0.91 (active)
same,normalized growth,"S. cerevisiae deletion strains, locus YML032C, strain rad52, active compounds read low",0.69 (active)
same,normalized growth,"S. cerevisiae deletion strains, locus YML124C, strain tub3, active compounds read low",0.853 (active)
same,normalized growth,"S. cerevisiae deletion strains, locus YMR078C, strain ctf18, active compounds read low",0.753 (active)
same,normalized growth,"S. cerevisiae deletion strains, locus YMR223W, strain ubp8, active compounds read low",0.8 (active)
same,normalized growth,"S. cerevisiae deletion strains, locus YMR263W, strain SAP30, active compounds read low",0.877 (active)
same,normalized growth,[6],1.13
same,normalized growth,"S. cerevisiae deletion strains, locus YNL067W, strain RPL9B, active compounds read low",0.841 (active)
same,normalized growth,[7],0.944
same,normalized growth,[8],0.671 (active)
same,normalized growth,"S. cerevisiae deletion strains, locus YNL183C, strain NPR1, active compounds read low",0.0569 (active)
same,normalized growth,"S. cerevisiae deletion strains, locus YNL233W, strain BNI4, active compounds read low",0.923
same,normalized growth,"S. cerevisiae deletion strains, locus YNL250W, strain rad50, active compounds read low",0.144 (active)
same,normalized growth,"S. cerevisiae deletion strains, locus YNL271C, strain bni1, active compounds read low",0.521 (active)
same,normalized growth,"S. cerevisiae deletion strains, locus YNL298W, strain CLA4, active compounds read low",0.162 (active)
same,normalized growth,"S. cerevisiae deletion strains, locus YNL307C, strain MCK1, active compounds read low",0.922
same,normalized growth,"S. cerevisiae deletion strains, locus YNL322C, strain KRE1, active compounds read low",0.923 (active)
same,normalized growth,"S. cerevisiae deletion strains, locus YNR052C, strain pop2, active compounds read low",0.791 (active)
same,normalized growth,"S. cerevisiae deletion strains, locus YOL006C, strain TOP1, active compounds read low",0.835
same,normalized growth,"S. cerevisiae deletion strains, locus YOL012C, strain htz1",0.4
same,normalized growth,"S. cerevisiae deletion strains, locus YOL147C, strain pex11, active compounds read low",0.825 (active)
same,normalized growth,"S. cerevisiae deletion strains, locus YOR061W, strain CKA2, active compounds read low",0.905
same,normalized growth,"S. cerevisiae deletion strains, locus YOR069W, strain VPS5, active compounds read low",0.917 (active)
same,normalized growth,"S. cerevisiae deletion strains, locus YOR136W, strain idh2, active compounds read low",0.906 (active)
same,normalized growth,"S. cerevisiae deletion strains, locus YOR144C, strain elg1, active compounds read low",0.703 (active)
same,normalized growth,"S. cerevisiae deletion strains, locus YOR184W, strain ser1, active compounds read low",0.939
same,normalized growth,"S. cerevisiae deletion strains, locus YOR231W, strain MKK1, active compounds read low",0.147 (active)
same,normalized growth,"S. cerevisiae deletion strains, locus YOR316C, strain cot1, active compounds read low",0.854 (active)
same,normalized growth,[13],0.601 (active)
same,normalized growth,[15],0.932
same,normalized growth,"S. cerevisiae deletion strains, locus YPL256C, strain CLN2, active compounds read low",0.167 (active)
same,normalized growth,"S. cerevisiae deletion strains, locus YPR119W, strain clb2, active compounds read low",0.861 (active)
same,normalized growth,"S. cerevisiae deletion strains, locus YPR141C, strain kar3, active compounds read low",0.113 (active)
same,normalized growth,"S. cerevisiae deletion strains, locus YPR163C, strain tif3, active compounds read low",0.585 (active)
same,normalized growth,"S. cerevisiae deletion strains, locus YPR167C, strain met16, active compounds read low",0.786 (active)
same,normalized growth,"S. cerevisiae deletion strains, strain wtn01, active compounds read low",0.834 (active)
same,normalized growth,"S. cerevisiae strains, strain wild type, active compounds read low",0.94
CC12C(=O)OC(=O)C1(C)C1CCC2O1 (configuration not stated),normalized growth,[2],0.905
same,normalized growth,[3],0.975
same,normalized growth,[5],0.925
same,normalized growth,[14],1.04
same,normalized growth,[7],0.954
same,normalized growth,[9],0.887 (active)
same,normalized growth,[10],0.879 (active)
same,normalized growth,[11],0.911 (active)
same,normalized growth,[12],0.85 (active)
same,normalized growth,[13],1.05
same,normalized growth,[15],0.967
